Here are results for nine compounds from PubChem BioAssay (Tox21).

The target of test [1] is Progesterone receptor (Homo sapiens) (UniProt P06401). The test is described as follows: qHTS assay to identify small molecule antagonists of the progesterone receptor (PR) signaling pathway (AID 1346795; active = well fitted inhibition curve with a large enough effect in the signal ratio in the repeat runs, not every such curve was filed as active; the % refers to the signal ratio; note: potency is the fitted concentration of half-maximal effect). In outline:
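Read-out is fluorescence from the LiveBLAzer B/G FRET substrate, cleaved by a UAS-controlled beta-lactamase in PR-UAS-bla HEK293T cells after 16 hr exposure to compound plus 1 nM promegestone (final), followed by 2 hr at room temperature.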
On the technique in general: In qHTS, concentration-response curves come from the screen itself.

A short description of test [2]: qHTS assay to identify small molecule antagonists of the TGF-beta/Smad signaling pathway - cell viability counter screen (AID 1346824). Note: nearly all actives have a fitted effect of over 50% in size. The gist of the method:
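SBE-bla HEK 293T cells were plated overnight at 37 C, then given compounds in DMSO plus TGF-beta1 (added as 0.25 ng/mL solution) for 5 hr. After the bla read, CellTiter-Glo was added to the same wells and luminescence read after 30 min at room temperature.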

Test [3] in a line: qHTS assay to identify small molecule agonists of the TGF-beta/Smad signaling pathway - cell viability counter screen (AID 1346829). Note: top concentration of the series differs between compounds; nearly all actives have a fitted effect of over 45% in size. The gist of the method:
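Tox21 qHTS format: SBE-bla HEK 293T cells treated with DMSO-dissolved compounds for 5 hr; CellTiter-Glo luminescence after 30 min at room temperature.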

Test [4] can be described thus: qHTS assay to identify small molecule agonists of the TGF-beta/Smad signaling pathway (AID 1346859; active = well fitted activation curve with a large enough effect in the signal ratio in the repeat runs, not every such curve was filed as active; the % refers to the signal ratio; note: series mostly up to about 77 µM). The gist of the method: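 SBE-bla HEK 293T, 4,000 cells/well, plated o/n; cpd in DMSO, 5 hr, 37 C/5% CO2; B/G FRET substrate 2 hr RT; ex 405, em 460/530 nm.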
The nature of test [5]: Human pregnane X receptor (PXR) small molecule agonists, qHTS cell viability counter screen (AID 1346977). Note: nearly all actives have a fitted effect of over 50% in size. Note: potency is the fitted concentration of half-maximal effect. In outline:
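PXR-Luc HepG2, 2,000 cells/well, 5% charcoal-stripped FBS; 5hr settle; cpd 24hr, 37C/5% CO2; CellTiter-Fluor at 23hr, read 1hr later (fluorescence).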

Test [6] is described as follows: Caspase-3/7 induction in HepG2 cells by small molecules, qHTS assay (AID 1346978). Note: nearly all actives have a fitted effect of over 15% in size. The gist of the method: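 Wild-type HepG2 cells (2,000/well) were settled 5 h at 37 C, 5% CO2, then exposed to compounds in DMSO for 17 h. Caspase-3/7 activity was read by luminescence 30 min after adding Caspase-Glo 3/7 reagent at room temperature.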
Test [7] can be described thus: Caspase-3/7 induction in CHO-K1 cells by small molecules, qHTS cell viability counter screen (AID 1346979). Note: nearly all actives have a fitted effect of over 35% in size. Note: potency is the fitted concentration of half-maximal effect. In outline:
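Cells (CHO-K1, wild type) are plated at 1,500 per well and incubated 5hr. Test compounds in DMSO are then pinned in, followed by 16hr at 37C and 5% CO2. Viability is read by CellTiter-Fluor fluorescence after 1hr.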

Test [8] in a line: Caspase-3/7 induction in CHO-K1 cells by small molecules, qHTS assay (AID 1346980). Note: nearly all actives have a fitted effect of over 15% in size. In outline: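 Wild-type cells were seeded at 1,500 per well and settled 5 hr at 37 C, 5% CO2, then exposed to DMSO-dissolved compounds for 17 hr. Caspase-Glo 3/7 reagent was added, and luminescence was read after 30min at room temperature.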
In test [9] the target is Nuclear receptor subfamily 1 group I member 2 (Homo sapiens) (UniProt O75469). The test is described as follows: Human pregnane X receptor (PXR) small molecule agonists, qHTS assay (AID 1346982). Note: nearly all actives have a fitted effect of over 35% in size. Note: potency is the fitted concentration of half-maximal effect. The gist of the method: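 After plating in 5% charcoal-stripped FBS and a 5 hr rest, PXR-Luc HepG2 cells received compounds in DMSO. Following 24 hr at 37 C, ONE-Glo was added and light output read.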
Nuclear receptor subfamily 1 group I member 2 (Homo sapiens), sequence (O75469 whole entry, looked up): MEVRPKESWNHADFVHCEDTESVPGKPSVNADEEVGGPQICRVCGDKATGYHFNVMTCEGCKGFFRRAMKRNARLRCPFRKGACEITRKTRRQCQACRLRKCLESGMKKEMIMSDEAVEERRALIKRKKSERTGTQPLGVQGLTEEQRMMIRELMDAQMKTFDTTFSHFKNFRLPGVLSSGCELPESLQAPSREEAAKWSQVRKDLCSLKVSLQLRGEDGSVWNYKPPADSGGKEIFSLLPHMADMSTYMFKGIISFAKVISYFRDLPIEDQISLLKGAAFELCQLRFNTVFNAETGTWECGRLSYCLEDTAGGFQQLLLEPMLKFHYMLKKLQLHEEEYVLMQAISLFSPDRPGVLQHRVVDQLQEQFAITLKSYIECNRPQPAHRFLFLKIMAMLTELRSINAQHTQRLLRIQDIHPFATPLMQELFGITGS

The target in test [10] is Nuclear receptor subfamily 1 group I member 2 (Rattus norvegicus) (UniProt Q9R1A7). The test can be described thus: Rat pregnane X receptor (rPXR) activation by small molecules, qHTS assay (AID 1346983). Note: nearly all actives have a fitted effect of over 20% in size. Note: potency is the fitted concentration of half-maximal effect. Particulars: rPXR luciferase reporter cells, One-Glo luminescence, 24 h; max activation: hits give high values. In outline: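 Cell-based rPXR luciferase reporter assay, 2,000 cells per well, rested 5hr at 37 C before compound addition in DMSO, then 24 hr at 37 C. One-Glo reagent was added and luminescence read after 30 min at room temperature.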
Nuclear receptor subfamily 1 group I member 2 (Rattus norvegicus), sequence (Q9R1A7 whole entry, looked up): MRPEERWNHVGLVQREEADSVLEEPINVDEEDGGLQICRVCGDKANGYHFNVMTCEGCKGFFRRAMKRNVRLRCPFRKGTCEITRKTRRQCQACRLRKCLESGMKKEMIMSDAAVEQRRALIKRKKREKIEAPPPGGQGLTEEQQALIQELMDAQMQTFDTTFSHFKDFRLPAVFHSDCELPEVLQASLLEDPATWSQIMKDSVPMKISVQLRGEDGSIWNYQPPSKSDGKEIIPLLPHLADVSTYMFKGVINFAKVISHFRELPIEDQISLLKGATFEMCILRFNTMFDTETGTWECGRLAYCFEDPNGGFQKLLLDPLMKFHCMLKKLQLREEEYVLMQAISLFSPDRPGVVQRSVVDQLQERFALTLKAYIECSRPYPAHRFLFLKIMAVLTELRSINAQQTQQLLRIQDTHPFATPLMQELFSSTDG

The target of test [11] is Nuclear receptor subfamily 1 group I member 2 (Homo sapiens) (UniProt O75469). The test can be described thus: CYP3A4 induction through human pregnane X receptor (PXR) by small molecules, qHTS assay (AID 1346984). Note: nearly all actives have a fitted effect of over 40% in size. Note: potency is the fitted concentration of half-maximal effect. In outline: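 Human PXR activation is tracked via CYP3A4 promoter-luciferase in DPX-2 (HepG2) cells. Compounds treat cells for 24hr at 37C, and luminescence is read after One-Glo.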

The target in test [12] is Cytochrome P450 2D6 (Homo sapiens) (UniProt P10635). The test is described as follows: Cytochrome P450 Family 2 Subfamily D Member 6 (CYP2D6) small molecule antagonists: luciferase reporter qHTS assay (AID 1671196). Note: nearly all actives have a fitted effect of over 50% in size. Note: potency is the fitted concentration of half-maximal effect. The gist of the method:
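Quantitative HTS of Tox21 chemicals against CYP2D6 using a luminescent proluciferin substrate. After NADPH addition, 1 h room-temperature reaction; luminescence recorded 20 min post detection reagent.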
(In general: A reporter such as luciferase makes a cellular process visible.)

Test [13] has as its target Cytochrome P450 2C19 (Homo sapiens) (UniProt P33261). The test is described as follows: Cytochrome P450 Family 2 Subfamily C Member 19 (CYP2C19) small molecule antagonists: luciferase reporter qHTS assay (AID 1671197). Note: nearly all actives have a fitted effect of over 65% in size. Note: potency is the fitted concentration of half-maximal effect. The gist of the method: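 Relative luminescence units recorded 20 min after the detection reagent stopped a 1 h, 37C CYP2C19 reaction on proluciferin substrate, which was started by NADPH regeneration following 10 min room-temperature compound preincubation; ketoconazole positive control.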

A short description of test [14]: qHTS assay to identify small molecule antagonists of the progesterone receptor (PR) signaling pathway - cell viability counter screen (AID 1346798). Note: nearly all actives have a fitted effect of over 50% in size. Note: potency is the fitted concentration of half-maximal effect. In outline: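 HEK293T PR-UAS-bla, 2% charcoal-stripped FBS; 4 hr pre-plate; cpd + R5020, 16 h 37C; LiveBLAzer read first; then CellTiter-Glo 30 min RT, luminescence.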
The target in test [15] is Thyrotropin-releasing hormone receptor (Homo sapiens) (UniProt P34981). The test can be described thus: qHTS assay to identify small molecule antagonists of the thyrotropin-releasing hormone receptor (TRHR) signaling pathway (AID 1346877; active = well fitted inhibition curve with a large enough effect in the repeat runs, not every such curve was filed as active; note: series mostly up to about 51 µM). The gist of the method:
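Human TRHR in HEK293 cells; inhibition of the intracellular calcium rise triggered by 1 nM TRH was followed by fluorescence over 3 min. Compounds were run at 15 concentrations, three replicates each.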

The target is the same in test [16]. The test can be described thus: qHTS assay to identify small molecule agonists of the thyrotropin-releasing hormone receptor (TRHR) signaling pathway (AID 1346891; calls by dose curve; note: series mostly up to about 58 µM). The gist of the method: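 Intracellular calcium rise, read as fluorescence every second for 3 min, served as the agonist signal in dye-loaded HEK293 cells expressing TRHR; each compound ran at 15 concentrations in triplicate.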

Test [17] can be described thus: Caspase-3/7 induction in HepG2 cells by small molecules, qHTS cell viability counter screen (AID 1346981). Note: nearly all actives have a fitted effect of over 30% in size. Note: potency is the fitted concentration of half-maximal effect. In outline: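 The parent HepG2 line is plated at 2,000 cells per well and rested 5 hr before compound pinning from DMSO stocks. Following a 16-hr treatment at 37 C, a fluorogenic live-cell substrate (CellTiter-Fluor) reports viability after 1 hr.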
The nature of test [18]: qHTS assay to identify small molecule agonists of the progesterone receptor (PR) signaling pathway - cell viability counter screen (AID 1346799; calls by dose curve; note: nearly all actives have a fitted effect of over 45% in size; note: potency is the fitted concentration of half-maximal effect). In outline: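 Luminescence from CellTiter-Glo, added after the beta-lactamase FRET read in the same wells, gave cytotoxicity in PR-UAS-bla HEK293T cells treated with compounds for 16 hr at 37C.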
In test [19] the target is Progesterone receptor (Homo sapiens) (UniProt P06401). The test is described as follows: qHTS assay to identify small molecule agonists of the progesterone receptor (PR) signaling pathway (AID 1346784; calls by dose curve; note: nearly all actives have a fitted effect of over 30% in size). The gist of the method:
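Beta-lactamase reporter read-out: after 16 hr compound treatment at 37C and a further 2 hr at room temperature with LiveBLAzer B/G FRET substrate, fluorescence was measured in PR-UAS-bla HEK 293T cells grown in 2% charcoal-stripped serum.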

Test [20] concerns the target Nuclear receptor subfamily 1 group I member 2 (Homo sapiens) (UniProt O75469). The test is described as follows: Human pregnane X receptor (PXR) activation by small molecules, qHTS assay (AID 1346985). Note: nearly all actives have a fitted effect of over 40% in size. In outline: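 DPX-2 cells (HepG2 co-transfected with a PXR response element and a CYP3A4-promoter luciferase construct) were seeded at 2,000 per well, rested 5 hr at 37C, then exposed to DMSO-dissolved compounds for 24 hr. Activation was read as luciferase luminescence.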

Molecules are shown by their SMILES. Unmarked numbers belong to inactive results. Records with an inconclusive call do not appear. Activity calls are given as the source filed them. Unless noted, calls come from the whole dose curve; as a rule, active = well fitted curve in the direction sought with a large enough effect in the repeat runs; inconclusive = weak or mixed curves; inactive = no such curve, though single readings can be large; an effect the other way counts as inactive or inconclusive.
% is set by controls: 0 for no effect and ±100 for the full control effect.

Cytochrome P450 2D6 (Homo sapiens), sequence (P10635 whole entry, looked up): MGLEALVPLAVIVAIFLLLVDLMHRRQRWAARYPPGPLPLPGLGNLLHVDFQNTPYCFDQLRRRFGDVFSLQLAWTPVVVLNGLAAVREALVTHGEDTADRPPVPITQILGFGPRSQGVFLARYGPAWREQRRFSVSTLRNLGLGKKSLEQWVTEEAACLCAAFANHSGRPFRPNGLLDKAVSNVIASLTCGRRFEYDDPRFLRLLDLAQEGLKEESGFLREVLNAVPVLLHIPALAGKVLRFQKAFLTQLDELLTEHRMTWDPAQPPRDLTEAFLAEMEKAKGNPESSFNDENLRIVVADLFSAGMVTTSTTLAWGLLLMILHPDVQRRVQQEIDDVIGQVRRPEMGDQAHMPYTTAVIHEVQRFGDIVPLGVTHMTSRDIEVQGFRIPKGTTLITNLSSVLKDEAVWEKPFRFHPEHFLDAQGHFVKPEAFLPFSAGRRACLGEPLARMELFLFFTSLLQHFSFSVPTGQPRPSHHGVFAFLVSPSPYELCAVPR
Cytochrome P450 2C19 (Homo sapiens), sequence (P33261 whole entry, looked up): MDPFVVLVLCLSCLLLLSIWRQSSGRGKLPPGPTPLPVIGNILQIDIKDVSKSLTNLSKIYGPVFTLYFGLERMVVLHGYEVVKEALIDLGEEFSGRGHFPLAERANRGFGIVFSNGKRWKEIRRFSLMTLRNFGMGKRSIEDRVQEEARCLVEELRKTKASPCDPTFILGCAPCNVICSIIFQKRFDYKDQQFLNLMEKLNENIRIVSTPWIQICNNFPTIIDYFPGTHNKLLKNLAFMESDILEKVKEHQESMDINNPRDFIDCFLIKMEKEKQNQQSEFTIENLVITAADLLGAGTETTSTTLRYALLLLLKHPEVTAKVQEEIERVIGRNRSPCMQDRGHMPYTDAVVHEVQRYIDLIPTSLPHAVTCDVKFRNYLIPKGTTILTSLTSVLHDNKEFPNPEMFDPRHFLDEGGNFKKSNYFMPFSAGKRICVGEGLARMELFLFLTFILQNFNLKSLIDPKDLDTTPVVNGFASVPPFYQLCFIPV
Thyrotropin-releasing hormone receptor (Homo sapiens), sequence (P34981 whole entry, looked up): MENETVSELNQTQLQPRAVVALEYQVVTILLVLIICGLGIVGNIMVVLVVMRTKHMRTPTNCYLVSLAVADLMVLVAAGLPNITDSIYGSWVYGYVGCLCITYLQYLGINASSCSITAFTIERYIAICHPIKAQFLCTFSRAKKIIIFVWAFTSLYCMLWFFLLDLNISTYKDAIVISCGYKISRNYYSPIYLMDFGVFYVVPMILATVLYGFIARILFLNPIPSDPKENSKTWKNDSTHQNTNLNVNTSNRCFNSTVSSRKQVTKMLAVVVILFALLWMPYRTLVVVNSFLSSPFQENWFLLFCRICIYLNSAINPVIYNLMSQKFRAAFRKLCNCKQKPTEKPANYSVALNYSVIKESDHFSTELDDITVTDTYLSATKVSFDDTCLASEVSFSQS
Progesterone receptor (Homo sapiens), sequence (P06401 whole entry, looked up): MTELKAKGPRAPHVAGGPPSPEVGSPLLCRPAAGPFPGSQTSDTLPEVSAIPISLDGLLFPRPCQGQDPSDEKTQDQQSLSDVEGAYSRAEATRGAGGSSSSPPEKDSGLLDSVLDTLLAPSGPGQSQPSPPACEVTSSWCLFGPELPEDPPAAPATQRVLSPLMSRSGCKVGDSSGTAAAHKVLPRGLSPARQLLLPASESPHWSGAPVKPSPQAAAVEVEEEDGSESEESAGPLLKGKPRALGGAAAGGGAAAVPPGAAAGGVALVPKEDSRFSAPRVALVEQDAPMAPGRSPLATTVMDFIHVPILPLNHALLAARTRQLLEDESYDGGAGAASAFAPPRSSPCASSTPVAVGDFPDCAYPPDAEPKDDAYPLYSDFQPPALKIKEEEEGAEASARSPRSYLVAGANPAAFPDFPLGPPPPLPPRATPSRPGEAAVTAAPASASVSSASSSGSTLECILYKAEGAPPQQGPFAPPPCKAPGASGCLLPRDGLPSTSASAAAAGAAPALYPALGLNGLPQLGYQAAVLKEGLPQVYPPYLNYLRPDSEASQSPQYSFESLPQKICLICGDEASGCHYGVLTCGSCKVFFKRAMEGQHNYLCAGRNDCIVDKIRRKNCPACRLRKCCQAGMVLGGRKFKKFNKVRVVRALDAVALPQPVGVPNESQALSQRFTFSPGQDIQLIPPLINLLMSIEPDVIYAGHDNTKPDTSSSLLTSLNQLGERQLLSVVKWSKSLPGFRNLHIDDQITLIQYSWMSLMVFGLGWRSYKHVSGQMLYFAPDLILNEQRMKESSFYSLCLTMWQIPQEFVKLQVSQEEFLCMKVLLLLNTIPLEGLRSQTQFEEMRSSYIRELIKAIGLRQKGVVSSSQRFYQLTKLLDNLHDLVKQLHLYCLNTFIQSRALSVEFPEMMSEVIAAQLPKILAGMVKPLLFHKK

As to `O=C1[C@H](CC[C@H](O)c2ccc(F)cc2)[C@@H](c2ccc(O)cc2)N1c1ccc(F)cc1`, the Potency in [1] is 23.7 µM (active); in [7], 29.8 µM (active); in test [9], 29.8 µM (active); in test [12], 30.9 µM (active); in test [13], 2.75 µM (active). The Potency result in test [2], in [3], in test [5], in [8] and in test [11] was “inactive” in each case. Besides, the outcome in test [4] and in test [6] was inactive. In addition, the max activation in [10] was -2.85%.
With `Nc1ccc(C(=O)N2CC3CC(CN(Cc4ccccc4)C3)C2)cc1`, the Potency entry in test [14], in [2], in test [3], in [16], in test [5] and in test [7] was “inactive” throughout. The Potency result in test [8], in [17] and in [9] was “inactive” in each case. Also, the compound was classed as inactive in test [4], in test [15] and in [6].
With `COC(=O)C(C)=O`, the Potency entry in [1], in test [14], in [18], in test [3], in test [16] and in [5] was “inactive” each time. The Potency result in test [7], in test [8], in test [17], in test [9] and in test [12] was “inactive” each time. Further, the compound was classed as inactive in test [4], in [15] and in test [6]. For the same compound, the Potency in [13] was 71.3 µM (active).
For `CN1CCC(=C2c3ccccc3CCc3sccc32)CC1`, the outcome in [19], in test [4] and in test [6] was inactive. For the same compound, the Potency in test [18] is 15 µM (active); in test [11], 28.2 µM (active); in test [12], 1.23 µM (active); in [13], 8.71 µM (active). Besides, the Potency entry in test [3], in test [7], in test [8], in test [17] and in test [20] was “inactive” each time. In addition, the max activation in [10] is 0.0937%.
As to `CCCCCOC(=O)c1ccc(O)cc1`, the Potency in [1] was 27.6 µM (active); in test [12] it was 71.8 µM (active); in test [13], 28.6 µM (active). Also, the Potency entry in test [2], in test [3], in [5], in test [8] and in test [17] was “inactive” each time. For the same compound, the result in test [4] and in test [6] was inactive.
For `Nc1nc(CC(=O)O)cs1`, the Potency result in test [2], in test [3], in test [16], in test [8], in [17] and in test [9] was “inactive” throughout. Also, the result in test [4], in test [15] and in [6] was inactive. In addition, in test [12], the Potency was 28.3 µM (active).
In the case of `CCc1nn(C2CCCCC2)c2cc(C3(C#N)CCC(C(=O)O)CC3)ccc12` (stereo unspecified), the compound was called inactive in test [19], in test [15] and in [6]. In addition, the Potency entry in test [2], in [3], in test [16], in test [8] and in [12] was “inactive” each time. Moreover, the Potency in test [5] is 48.6 µM (active); in [7], 27.3 µM (active); in test [17] it was 15.4 µM (active); in test [9] it was 68.6 µM (active).
Regarding `Cc1ncsc1CCO`, the Potency entry in test [1], in test [14], in test [18], in [2], in test [3] and in test [5] was “inactive” in each case. The Potency result in [7], in test [8], in [17], in test [9], in [12] and in test [13] was “inactive” in each case. Besides, the result in [4], in [15] and in test [6] was inactive.
Consider `Nc1ccc(C(=O)Nc2ccccc2N)cc1`, for which the Potency was 13.3 µM (active) in test [14], 8.41 µM (active) in test [9] and 3.55 µM (active) in [10]. Moreover, the Potency entry in test [2], in test [3], in [8], in test [17], in [11] and in [12] was “inactive” throughout. In test [13], the Potency entry was “inactive”. In addition, the result in test [4] was inactive.
